Data: PubChem BioAssay
Unmarked numbers belong to inactive results.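 How the source made its calls, unless noted: active means viability at or below 27.92% in each of two runs, the all-compound median minus 4 SD; inconclusive means no clear call, values can overlap the other calls; inactive means the rest.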 Records with an inconclusive call do not appear.

assay: growth suppression of PTEN-deleted HCT116, pilot screen, cell-based, HCT116 clonal line, CellTiter-Glo (AID 824); settings: 60 h, at 10 µM, stronger effect = lower value;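 further: 0% = 20 µM Hyamine control and 100% = vehicle cell control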

Structure (SMILES)	viability
O=C(O)CCCC(=O)Nc1c(F)c(F)c(F)c(F)c1F	94.4%
O=C1CC(NCc2ccc3c(c2)OCO3)C(=O)N1CCc1ccccc1 (stereo not given)	104%
O=S(=O)(NC1CCCCC1)c1ccc(Br)cc1	89.8%
CCn1c2ccccc2c2nnc(SCC(=O)c3ccccc3)nc21	90.7%
COc1ccccc1C1NC(=O)NC(C)=C1C(=O)Nc1cccc(C)c1C (stereo not given)	102%
CCOC(=O)c1[nH]c(C)c(C(=O)OCC)c1C	97.5%
Cc1ccc2c(c1)C(c1ccccc1)N(C(=O)c1ccc(Br)o1)CC(=O)N2 (stereo not given)	77.9%
CCSC1=C(C#N)C(c2ccc(F)cc2)CC(=O)N1 (stereo not given)	101%
O/N=C1/CCc2cccc3cccc1c23	103%
COc1ccc(OCc2nnc(SCC(=O)O)n2N)cc1	94.8%
Cc1noc(NS(=O)(=O)c2ccc(N3Cc4ccccc4C3=O)cc2)c1C	104%
Cc1cc(C)c(OCC(=O)Nc2cccc(NC(=O)c3ccco3)c2)c(Br)c1	60.8%
O=C(Cn1cc2c(n1)CCCC2)Nc1ccccc1Br	86.7%
CCCC(=O)C1=C(O)C(C(=O)OC)C(C)(C)CC1=Nc1ccccc1 (stereo not given)	88.6%
O=C(CCCN1C(=O)CSc2ncccc21)N1CCN(Cc2ccccc2)CC1	91.7%
CCOC(=O)c1c(C)c(C(=O)O)n(C)c1C	94.6%
CCOc1ccc(C2CC(c3cccc(C)c3)n3nc(N)nc3N2)cc1 (stereo not given)	83.2%
Cc1cccc(NC(=O)c2ccc(S(=O)(=O)N(C)C)cc2)c1	100%
COCCCNC(=O)c1cc2c(-c3ccc(Cl)cc3)nn(C)c2s1	84.5%
Cc1ccc(-c2nnc3n2N=C(c2ccccc2)CS3)cc1	96.9%

Structure (SMILES)	viability
COCCOC(=O)c1[nH]c2c(c1C)C(=O)CC(c1cc(OC)ccc1OC)C2 (stereo not given)	34.5%
COc1ccc(OC)c(C2C(C(N)=O)=C(C)Nc3nc(CCCO)nn32)c1 (stereo not given)	95.6%
CCOC(=O)Nc1ccc2ncn(C)c(=O)c2c1	94.8%
Cc1cc2c3nonc3ccc2n1-c1ccccc1	86%
O=C(Nc1ccc(F)cc1)C1CCC(N2C(=O)c3ccccc3C2=O)CC1 (stereo not given)	96.1%
CCOc1ccc(-n2c(Cc3cc(=O)[nH]c(=O)[nH]3)nnc2SC(C)C(=O)OC)cc1 (stereo not given)	103%
Cn1cccc1Cc1nnc(SCC(=O)N2CCCCCC2)n1-c1ccc(F)cc1	88.5%
Cc1occc1C(=O)NCc1cccs1	95.9%
CCC(C)(C(=O)NC1CCCCC1)N(Cc1ccco1)C(=O)CC1NC(=O)NC1=O (stereo not given)	94.9%
CCCCOC(=O)Cc1c(O)c2ccccc2[nH]c1=O	93.2%
CCCC(=O)N=c1sc2cccc(F)c2n1C	93.2%
Cc1ccc(N2CCN(c3cc(C)nc4nc(C)nn34)CC2)c(C)c1	75.8%
CC(C)CCOc1cccc(C2c3c(oc4ccccc4c3=O)C(=O)N2CCCN2CCOCC2)c1 (stereo not given)	84.2%
O=C1N=C(N2CCOCC2)SC1=C1CCCCC1	97.1%
CCOC(=O)N1CCC(N2CC34C=CC(O3)C(C(=O)Nc3ccc(F)cc3)C4C2=O)CC1 (stereo not given)	101%
COC(=O)/C=C/S(=O)(=O)c1ccc(NC(C)=O)cc1	85.4%
Cc1ccc(C)c(NC(=O)CS(=O)(=O)c2cn(C)c3ccccc23)c1	98.2%
CCOC(=O)C1C(C)N=C2SCC(=O)N2C1c1cccc(Br)c1 (stereo not given)	93.2%
CCOc1ccc(NC(=O)c2cnc3scc(C)n3c2=O)cc1	98.9%
COC(=O)c1ccc(N=c2sc(C(=O)OC)cc(=O)n2C)cc1	62.5%

assay: inhibitors of the yeast RAM network, pilot screen, dse1pr::URA3 reporter, 5-FOA selection (AID 869;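 active means inhibition over a set limit, the all-compound mean plus 3 SD, in both replicate runs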;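 further: 0% = DMSO wells with no growth and 100% = 10 µM 1-NA-PP1 with full growth; RAM network block rescues cells from 5-FOA so hits raise OD615 growth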); settings: S. cerevisiae dse1pr::URA3 5-FOA growth, OD615, 2 d; at 10 µM; stronger effect = higher value; strain carries analog-sensitive mutant Cbk1 kinase

Structure (SMILES)	inhibition
O=C(O)CCCC(=O)Nc1c(F)c(F)c(F)c(F)c1F	0.175%
O=C1CC(NCc2ccc3c(c2)OCO3)C(=O)N1CCc1ccccc1 (stereo not given)	1.88%
O=S(=O)(NC1CCCCC1)c1ccc(Br)cc1	0.065%
CCn1c2ccccc2c2nnc(SCC(=O)c3ccccc3)nc21	2.33%
COc1ccccc1C1NC(=O)NC(C)=C1C(=O)Nc1cccc(C)c1C (stereo not given)	0.77%
CCOC(=O)c1[nH]c(C)c(C(=O)OCC)c1C	3.55%
Cc1ccc2c(c1)C(c1ccccc1)N(C(=O)c1ccc(Br)o1)CC(=O)N2 (stereo not given)	-0.275%
CCSC1=C(C#N)C(c2ccc(F)cc2)CC(=O)N1 (stereo not given)	0.48%
O/N=C1/CCc2cccc3cccc1c23	2.06%
COc1ccc(OCc2nnc(SCC(=O)O)n2N)cc1	0.66%
Cc1noc(NS(=O)(=O)c2ccc(N3Cc4ccccc4C3=O)cc2)c1C	1.45%
Cc1cc(C)c(OCC(=O)Nc2cccc(NC(=O)c3ccco3)c2)c(Br)c1	0.45%
O=C(Cn1cc2c(n1)CCCC2)Nc1ccccc1Br	1.64%
CCCC(=O)C1=C(O)C(C(=O)OC)C(C)(C)CC1=Nc1ccccc1 (stereo not given)	0.685%
O=C(CCCN1C(=O)CSc2ncccc21)N1CCN(Cc2ccccc2)CC1	2.33%
CCOC(=O)c1c(C)c(C(=O)O)n(C)c1C	2.54%
CCOc1ccc(C2CC(c3cccc(C)c3)n3nc(N)nc3N2)cc1 (stereo not given)	1.02%
Cc1cccc(NC(=O)c2ccc(S(=O)(=O)N(C)C)cc2)c1	2.24%
COCCCNC(=O)c1cc2c(-c3ccc(Cl)cc3)nn(C)c2s1	3.08%
Cc1ccc(-c2nnc3n2N=C(c2ccccc2)CS3)cc1	3.56%

Structure (SMILES)	inhibition
COCCOC(=O)c1[nH]c2c(c1C)C(=O)CC(c1cc(OC)ccc1OC)C2 (stereo not given)	2.09%
COc1ccc(OC)c(C2C(C(N)=O)=C(C)Nc3nc(CCCO)nn32)c1 (stereo not given)	1.61%
CCOC(=O)Nc1ccc2ncn(C)c(=O)c2c1	-0.055%
Cc1cc2c3nonc3ccc2n1-c1ccccc1	0.9%
O=C(Nc1ccc(F)cc1)C1CCC(N2C(=O)c3ccccc3C2=O)CC1 (stereo not given)	1.48%
CCOc1ccc(-n2c(Cc3cc(=O)[nH]c(=O)[nH]3)nnc2SC(C)C(=O)OC)cc1 (stereo not given)	0.31%
Cn1cccc1Cc1nnc(SCC(=O)N2CCCCCC2)n1-c1ccc(F)cc1	1.27%
Cc1occc1C(=O)NCc1cccs1	0.455%
CCC(C)(C(=O)NC1CCCCC1)N(Cc1ccco1)C(=O)CC1NC(=O)NC1=O (stereo not given)	1.58%
CCCCOC(=O)Cc1c(O)c2ccccc2[nH]c1=O	1.82%
CCCC(=O)N=c1sc2cccc(F)c2n1C	0.795%
Cc1ccc(N2CCN(c3cc(C)nc4nc(C)nn34)CC2)c(C)c1	-0.325%
CC(C)CCOc1cccc(C2c3c(oc4ccccc4c3=O)C(=O)N2CCCN2CCOCC2)c1 (stereo not given)	0.82%
O=C1N=C(N2CCOCC2)SC1=C1CCCCC1	1.17%
CCOC(=O)N1CCC(N2CC34C=CC(O3)C(C(=O)Nc3ccc(F)cc3)C4C2=O)CC1 (stereo not given)	0.885%
COC(=O)/C=C/S(=O)(=O)c1ccc(NC(C)=O)cc1	0.565%
Cc1ccc(C)c(NC(=O)CS(=O)(=O)c2cn(C)c3ccccc23)c1	0.025%
CCOC(=O)C1C(C)N=C2SCC(=O)N2C1c1cccc(Br)c1 (stereo not given)	0.36%
CCOc1ccc(NC(=O)c2cnc3scc(C)n3c2=O)cc1	2.76%
COC(=O)c1ccc(N=c2sc(C(=O)OC)cc(=O)n2C)cc1	0.495%
